These results are taken from publication PMC5540273 (PLoS ONE, 2017).

Molecules are shown by their SMILES. Where only a bound is given, the exact number is not on record here.

One experiment has as its system T1, PIK4CB.
T1 construct: gene PI4KB

Another experiment has as its system T2, PKAC-alpha.
T2 construct: gene PRKACA

A further experiment concerns T3, PKAC-beta.
T3 construct: gene PRKACB
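Note: kd values determined as follow-up on hits from a single-replicate KINOMEscan panel screen.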

In general, Kd refers to the concentration at which binding is half-saturated. A higher Kd goes with weaker binding. `CNc1nccc(-c2c(-c3ccc(F)cc3)ncn2CCCN2CCOCC2)n1` [SB-222516]: the Kd in the experiment with PAK2 and in the experiment with PIM3 was greater than 10 µM each time.

`Oc1ccc2ncnc(Nc3ccc(OCc4ccccc4)cc3)c2c1` [GI262866] showed a Kd in the experiment on PAK3 greater than 10 µM.

`CCCc1ccc(S(=O)(=O)NC2CCN(c3ccnc(Nc4ccc(OC)cc4)n3)C2)cc1` (centres unmarked) [GSK1379737] displayed a Kd with PAK3 greater than 10 µM.

For `Cc1ccc(C)c(NC(=O)NCCNc2ccnc(Nc3ccc(F)cc3)n2)c1` [GSK1379878], in the experiment on PAK6, the Kd is greater than 10 µM.

Take `c1ccc(-c2ccc3c(-c4ccnc(Nc5ccc6c(c5)OCCO6)n4)cnn3n2)cc1` [GW818941]: the Kd in the experiment with PAK6 was greater than 10 µM.

Turning to `Cl.Cn1ccc(-c2cccc(Nc3ccnc4cc(-c5nccs5)ccc34)c2)n1` [GW525701], the Kd with PAK7 is greater than 10 µM.

Take `CC(C)(C)c1ccc(-n2cnc3c(N)ncnc32)cc1` [SKF-97263]: the results for the Kd with PIK3C2B, with PIK3CA and in the experiment on PIK3CG were 8.3 µM, greater than 10 µM and 2.4 µM, respectively.

Regarding `CSc1nn2c(=O)cc(N3CCOCC3)nc2n1Cc1cccc(Cl)c1Cl` [GSK2347225], the Kd in the experiment with PIK3C2B worked out at 0.36 µM; in the experiment with PIK3CB, 0.0008 µM; in the experiment on PIK3CD, 0.24 µM.

`O=c1cc(N2CCOCC2)nc2n(Cc3cccc(Cl)c3)ccn12` [GSK2296823] yielded a Kd in the experiment with PIK3CB of 0.015 µM.

`O=C(Nc1ccccc1F)NC1CCN(c2ccnc(Nc3ccc(F)cc3)n2)C1` (centres unmarked) [GSK1379722] returned a Kd in the experiment on PIK4CB greater than 10 µM.

As for `O=C(c1ccc(-c2cc(-c3c[nH]nc3-c3ccccn3)ccn2)cc1)N1CCCC1` [GW792479], the Kd with PIM1 is greater than 10 µM.

Take `Nc1nc(-c2ccccn2)c(-c2ccnc3ccccc23)s1` [GW548057]: the Kd with PIP5K1C was greater than 10 µM.

Turning to `COc1cc2c(Nc3cccc(NC(=O)c4ccccc4)c3)ncnc2cc1OCCCN1CCOCC1` [GSK223810], the Kd with PKAC-alpha is greater than 10 µM.

Take `C[C@@H]1CCN(C(=O)CO)C[C@@H]1N(C)c1ncnc2[nH]ccc12`: the Kd in the experiment on PKAC-beta and in the experiment with PKMYT1 was greater than 10 µM in each case.
